Several values for one entry are separate records, joined by “and”; a condition that tells them apart may be missing. Equal entries are not always repeated. Some compounds were tested as several samples or in several runs, with calls that do not always agree. Activity calls are given as the source filed them. Unless noted, no stated cut-off is given here; in the data, active means inhibition above about 80%; inactive means the rest.
Tests used:
[1] = growth inhibition, single agent or in combination, cell-based, chromothripsis tumors, cisplatin or BGB combos (AID 1671449); details: LFS_MB_P medulloblastoma cells;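 further: cells exposed for 96 hours; 0% = vehicle DMSO and 100% = killing by high DMSO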
[2] = growth inhibition, single agent and combos, cell-based, chromothripsis tumors, cisplatin or BGB combos (AID 1671450); details: HDN33 neuroblastoma cells, stronger effect = higher value;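 further: cells exposed to compound for four days; 0% = vehicle DMSO and 100% = cell killing by high DMSO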
[3] = growth inhibition, single agents and combos, ICB984, cell-based, cisplatin or BGB combos, synergistic combos for chromothripsis tumors (AID 1671451; call rule not given here;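 further: cells exposed for 96 hours before readout; 0% = vehicle DMSO and 100% = killing by high DMSO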); details: ICB984 medulloblastoma cells, drug combinations, stronger effect = higher value
[4] = growth inhibition, single agents and combos, LFS_MB_1R, cell-based, cisplatin or BGB combos, synergistic combos for chromothripsis tumors (AID 1671452); details: LFS_MB_1R medulloblastoma cells, stronger effect = higher value;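 further: cells exposed for 96 hours before readout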
[5] = growth inhibition, single agents and combos, HTB85, cell-based, BGB or cisplatin IC20 combos, synergistic combos for chromothripsis tumors (AID 1671453); details: HTB85 osteosarcoma cells, drug combinations, stronger effect = higher value;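 further: cells exposed for 96 hours before readout; 0% = vehicle DMSO and 100% = high DMSO killing control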
[6] = growth inhibition, single agents and combos, CRL2098, cell-based, BGB or cisplatin IC20 combos, synergistic combos for chromothripsis tumors (AID 1671454); details: CRL2098 osteosarcoma cells, drug combinations, stronger effect = higher value;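 further: cells exposed for 96 h before readout; 0% = vehicle DMSO and 100% = killing by high DMSO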
[7] = growth inhibition, single agents and combos, HD-MB03, cell-based, BGB or cisplatin IC20 combos, synergistic combos for chromothripsis tumors (AID 1671455; in the data active means inhibition above about 83%;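 further: 0% = vehicle DMSO and 100% = high DMSO as cytotoxic control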); details: HD-MB03 medulloblastoma cells, stronger effect = higher value
[8] = growth inhibition, single agents and combos, UWB1.289, cell-based, BGB or cisplatin combos, synergistic combos for chromothripsis tumors (AID 1671456); details: UWB1.289 ovarian carcinoma cells, stronger effect = higher value;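 further: cells exposed to compound for four days; 0% = vehicle DMSO and 100% = killing by high DMSO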
[9] = growth inhibition, single agents and combos, LFS_MB_2R, cell-based, cisplatin combos, synergistic combos for chromothripsis tumors (AID 1671457); details: LFS_MB_2R medulloblastoma cells, stronger effect = higher value;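 further: cells exposed to compound for four days before readout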
[10] = growth inhibition, MDA-MB-436, cell-based, BGB or cisplatin combos, synergistic combos for chromothripsis tumors (AID 1671458; call rule not given here;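 further: cells exposed for 96 hours; 0% = vehicle DMSO and 100% = killing by high DMSO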); details: MDA-MB-436 breast carcinoma growth inhibition, drug combinations, stronger effect = higher value
[11] = UWB1.289_BRCA1 ovarian cancer growth, cell-based, BGB or cisplatin combinations (AID 1671459); details: UWB1.289 BRCA1 ovarian carcinoma, drug combinations, stronger effect = higher value
[12] = drug combination toxicity in non-malignant astrocytes – cell-based, BGB or cisplatin IC20 combos, cytotoxicity control for chromothriptic childhood tumor combination screen (AID 1671460); details: Human astrocytes, viability inhibition, drug combinations, at 0.5 µM, stronger effect = higher value;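 further: cells exposed to compounds for 96 hours before viability readout; 0% = vehicle and 100% = killing control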
[13] = BT084 cell growth, single and combined drugs, ICGC_MB145, cisplatin and BGB IC40 combos (AID 1671461); details: BT084 medulloblastoma cells, drug combinations, stronger effect = higher value;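 further: cells exposed to drugs for 96 hours; 0% = vehicle DMSO and 100% = high DMSO full killing control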
[14] = RCMB18 cell growth, single agent and combined, cisplatin and BGB IC40 combos (AID 1671462); details: RCMB18 medulloblastoma cells, stronger effect = higher value;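 further: cells exposed to compound for four days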
[15] = CRL1545 cell growth, single agent and combined, cisplatin and BGB IC20 combos (AID 1671464); details: CRL1545 osteosarcoma cells, stronger effect = higher value;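 further: cells exposed to compound for 96 hours before readout; 0% = vehicle DMSO and 100% = high DMSO killing control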
[16] = measured here: combination with BGB IC40, at 0.05 µM
[17] = measured here: with BGB IC20 combination, at 0.5 µM
[18] = measured here: with cisplatin IC20 combination, at 0.5 µM
[19] = measured here: combination with cisplatin, at 0.5 µM
[20] = measured here: combination with cisplatin, at 5 µM

## CC[C@@]1(O)C(=O)OCc2c1cc1n(c2=O)Cc2cc3cc(O)ccc3nc2-1
[1]; at 0.5 µM, stronger effect = higher value
  inhibition: 25.9% (inactive) and 5.42% (inactive)
[1]; measured here: combination with BGB IC20, at 0.005 µM
  inhibition: 4.22% and -3.99%
[1]; measured here: combination with BGB IC40, at 0.005 µM
  inhibition: -42.5% and -15.9%
[1]; [16]
  inhibition: -16% and -4.31%
[1]; measured here: combination with cisplatin, at 0.5 µM, stronger effect = higher value
  inhibition: 62.8% and 48.1%
[1]; measured here: combination with cisplatin, at 5 µM, stronger effect = higher value
  inhibition: 89.7% and 78.7%
[2]; BGB combo, at 5 µM
  inhibition: 98.1% and 98.5%
[2]; at 0.5 µM
  inhibition: 78.7% (inactive) and 83.5% (active)
[2]; cisplatin combo, at 5 µM
  inhibition: 96.5% and 98%
[2]; [17]
  inhibition: 82.7% and 84.4%
[2]; [18]
  inhibition: 71% and 81.1%
[2]; single agent, at 5 µM
  inhibition: 96.6% and 97.8%
[3]; BGB IC20 combo, at 0.005 µM
  inhibition: 23.2% and 34.7%
[3]; BGB IC40 combo, at 0.005 µM
  inhibition: 40.1% and 53.7%
[3]; BGB IC40 combo, at 0.05 µM
  inhibition: 93.9%
[3]; at 0.5 µM
  inhibition: -30.2% (inactive) and -10.4% (inactive)
[3]; cisplatin combo, at 0.05 µM
  inhibition: 93.6% and 93.9%
[3]; cisplatin combo, at 0.5 µM
  inhibition: -46.6% and -4.75%
[3]; cisplatin combo, at 5 µM
  inhibition: -24.4% and 16.7%
[3]; measured here: 5 uM single agent, at 5 µM
  inhibition: -21.1% and 2.06%
[4]; at 0.5 µM
  inhibition: 67.2% (inactive) and 79% (inactive)
[4]; [16]
  inhibition: -33.9% and 7.21%
[4]; [19]
  inhibition: 83.2% and 73.4%
[4]; [20]
  inhibition: 84.4% and 82.5%
[5]; at 0.5 µM
  inhibition: 99% (active) and 98.8% (active)
[5]; measured here: with BGB IC20, at 0.5 µM
  inhibition: 97.9% and 98.3%
[5]; measured here: with BGB IC20, at 5 µM
  inhibition: 98.2% and 98.3%
[5]; measured here: with cisplatin IC20, at 0.5 µM
  inhibition: 99.3% and 98.9%
[5]; measured here: with cisplatin IC20, at 5 µM
  inhibition: 99.6% and 99.7%
[5]; single agent, at 5 µM
  inhibition: 99.5% and 99.7%
[6]; at 0.5 µM
  inhibition: 58.1% (inactive) and 64.8% (inactive)
[6]; measured here: combination with BGB at IC20, at 0.5 µM
  inhibition: 81.9% and 74.5%
[6]; measured here: combination with cisplatin at IC20, at 0.5 µM
  inhibition: 44.1% and 55.5%
[7]; at 0.5 µM
  inhibition: 99.4% (active) and 99.3% (active)
[7]; measured here: combo with BGB at IC20, at 0.5 µM
  inhibition: 99.4%
[7]; measured here: combo with cisplatin at IC20, at 0.5 µM
  inhibition: 99.4% and 99.2%
[8]; at 0.5 µM
  inhibition: 90.1% (active) and 89.5% (active)
[8]; measured here: inhibition with BGB combination, at 0.05 µM
  inhibition: 17.9% and 40%
[8]; measured here: inhibition with cisplatin combination, at 0.05 µM
  inhibition: 28.7% and 40.8%
[9]; at 0.5 µM
  inhibition: 21.3% (inactive) and 29.5% (inactive)
[9]; [19]
  inhibition: 63.4% and 65.4%
[9]; [20]
  inhibition: 76.4% and 77.8%
[10]; at 0.5 µM
  inhibition: 69.5% (inactive) and 70% (inactive)
[10]; measured here: BGB combination, at 0.5 µM
  inhibition: 63.8% and 64.7%
[10]; measured here: BGB combination, at 5 µM
  inhibition: 63.6% and 74.3%
[10]; measured here: cisplatin combination, at 0.5 µM
  inhibition: 71.5% and 68.7%
[10]; measured here: cisplatin combination, at 5 µM
  inhibition: 80.4% and 83.5%
[11]; BGB combination, concentration series, at 5 µM
  inhibition: 96.9% and 98%
[11]; at 0.5 µM
  inhibition: 97.1% (active) and 97.8% (active)
[11]; cisplatin combination, concentration series, at 5 µM
  inhibition: 99.8% and 104%
[12]
  inhibition: 84.1% (active) and 83.3% (active)
[12]; measured here: combo with BGB IC20
  inhibition: 91.6% and 86.1%
[12]; measured here: combo with cisplatin IC20
  inhibition: 76% and 80.4%
[13]; at 0.5 µM
  inhibition: 13.5% (inactive) and 7.41% (inactive)
[13]; cisplatin combination, at 0.5 µM
  inhibition: 46.9% and 55.3%
[13]; cisplatin combination, at 5 µM
  inhibition: 28% and 7.98%
[13]; measured here: BGB IC40 combination 0.05 uM, at 0.05 µM
  inhibition: -21.8% and -8.97%
[13]; single agent, at 5 µM
  inhibition: 42.3% and 44.7%
[14]; at 0.5 µM
  inhibition: 36.1% (inactive) and 38.1% (inactive)
[14]; cisplatin combo, at 5 µM
  inhibition: 72.4% and 72.1%
[14]; measured here: BGB IC40 combination, at 0.05 µM
  inhibition: -15.2% and -13.6%
[14]; [19]
  inhibition: 47.7% and 55.8%
[14]; single agent, at 5 µM
  inhibition: 59.8% and 73%
[15]; at 0.5 µM
  inhibition: 81.7% (active) and 82.4% (active)
[15]; [17]
  inhibition: 95.3% and 93.8%
[15]; [18]
  inhibition: 74.8% and 76.7%
[15]; single agent, at 0.05 µM
  inhibition: 4.98% and 48.5%
[15]; single agent, at 5 µM
  inhibition: 99.8% and 99.9%

From PubChem BioAssay
